# Several values for one entry are separate records, joined by “and”; a condition that tells them apart may be missing. Equal values may be shown once. Records with an inconclusive call do not appear. Activity calls are given as the source filed them. Calls come from the whole dose curve; as a rule, active = well fitted activation curve with a large enough effect in the repeat runs; inconclusive = weak or mixed curves; inactive = flat fitted curve, though single readings scatter. Starred links: 1 amine or outer side, 2 acyl side, 3 side chain; linkers in the order of their positions; H or OH if unused. Positions of bridges follow the written chain, without caps; N, C: chain ends. Non-standard residues stand in square brackets, D forms with d. Residues, ends and D or L forms follow the SMILES beside them. Chains are numbered I, II in the order given. Actinocin(9to1) = Cc1c2oc3c(C)ccc(C(=O)[*:1])c3nc-2c(C(=O)[*:2])c(N)c1=O; NMeV = CN[C@H](C(=O)O)C(C)C; Sar = CNCC(=O)O
# Experiment: A CellTox Green Cytotoxicity Assay to monitor cytotoxicity in HepG2 cells - 24 hour (AID 1224878); note: nearly all actives have a fitted effect of over 45% in size
# Settings: CellTox Green fluorescence; series mostly up to 76.8 µM; cytotoxicity: at the top concentration
# Outline: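 Cells and non-lytic dye reagent are dispensed together (600 HepG2 cells/well) and incubated 5 h before DMSO compound transfer. Kinetic fluorescence is then recorded in the same wells during 40 h at 37 C.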
# % is set by controls: 0 for no effect and ±100 for the full control effect; potency is the fitted concentration of half-maximal effect.
Compound,cytotoxicity,Potency
CC(C)(C)NCC(O)c1cc(O)cc(O)c1 (configuration not stated),-18.4% [at 35.3 µM] (inactive),
"Cc1c2oc3c(C)ccc(C(=O)N[C@@H]4C(=O)N[C@H](C(C)C)C(=O)N5CCC[C@H]5C(=O)N(C)CC(=O)N(C)[C@@H](C(C)C)C(=O)O[C@@H]4C)c3nc-2c(C(=O)N[C@@H]2C(=O)N[C@H](C(C)C)C(=O)N3CCC[C@H]3C(=O)N(C)CC(=O)N(C)[C@@H](C(C)C)C(=O)O[C@@H]2C)c(N)c1=O (I: T[dV]P[Sar][NMeV] / II: T[dV]P[Sar][NMeV]; ester I:1-I:C, II:1-II:C; linker I:N-II:N via Actinocin(9to1))",-52.5% [at 35.3 µM] (inactive),
C#CC(C)(CC)OC(=O)c1ccccc1C(=O)O (configuration not stated),-0.248% [at 35.3 µM] (inactive),
CC(C)(C)NCC(O)COc1ccccc1OCC1CCCO1 (configuration not stated),4.84% [at 35.3 µM] (inactive),
COc1ccc(Cc2cnc(N)nc2N)cc1OC,-22.7% [at 35.3 µM] (inactive),
C=CS(=O)(=O)O,-2.39% (inactive),
CC(=O)C1=C(C)[C@@H]2C[C@@]3(C1)[C@H](C)CC[C@H]3C2(C)C,23.9% (inactive),
O=S(=O)(O)c1ccc2nc(-c3ccccc3)[nH]c2c1,,inactive
Cc1scc2c1N(C(=O)CN1CCN(C)CC1)c1ccccc1NC2=O,-5.72% [at 35.3 µM] (inactive),
COC(c1ccccc1)(c1ccccc1)[C@H](Oc1nc(C)cc(C)n1)C(=O)O,-22.2% [at 35.3 µM] (inactive),
OCCN1CCNCC1,,inactive
C1COC(NC(C2CC2)C2CC2)=N1,-11.9% [at 35.3 µM] (inactive),
Cc1cc(OCCOCC[N+](C)(C)Cc2ccccc2)ccc1C(C)(C)CC(C)(C)C,,17.3 µM (active) and 10.7 µM (active)
CC(=O)CC(=O)Nc1ccc2[nH]c(=O)[nH]c2c1,-13.8% (inactive),
CCN(CC)C(=O)Nc1ccc(OCC(O)CNC(C)(C)C)c(C(C)=O)c1 (configuration not stated),-16.7% [at 35.3 µM] (inactive),
CCCOC(=O)c1cc(O)c(O)c(O)c1,,inactive
CN1C(=O)c2ccc([N+](=O)[O-])cc2C1=O,-0.416% (inactive),
CC(C)(C)c1ccccc1,-4.9% (inactive),
Nc1nc2ccccc2[nH]1,,inactive

Compound,cytotoxicity,Potency
c1ccc2c(c1)CCCC2C1=NCCN1 (configuration not stated),-11.7% [at 35.3 µM] (inactive),
O=C(Cl)c1cccc(C(=O)Cl)c1,,inactive
CCc1cc(C(C)(C)C)c(O)c(C(C)(C)C)c1,,inactive
CC[C@@H](N)CO,2.21% (inactive),
Cc1ccc(-c2cc(C(F)(F)F)nn2-c2ccc(S(N)(=O)=O)cc2)cc1,,19.4 µM (active) and 49 µM (active)
CCCCCCCCCCCCCC[P+](CCCC)(CCCC)CCCC,,21.8 µM (active) and 15.5 µM (active)
CCC(CO)(CO)COCC(CC)(CO)CO,-6.26% (inactive),
Nc1cc(S(=O)(=O)O)cc2cc(S(=O)(=O)O)cc(O)c12,,inactive
O=C(O)Cn1cnnn1,-8.96% [at 35.3 µM] (inactive),
Oc1ccc(Cl)cc1Cc1cc(Cl)ccc1O,5.71% [at 35.3 µM] (inactive),
c1cnc2cc3c(cc2n1)C1CNCC3C1,-6.51% [at 35.3 µM] (inactive),
C=C(C)C(=O)O,,inactive
CCN(CC)CCOc1ccc(/C(=C(\Cl)c2ccccc2)c2ccccc2)cc1,,19.9 µM (active) and 21.3 µM (active)
NCCCCCC(=O)O,-17.5% [at 35.3 µM] (inactive),
CC(C)CCOC(=O)c1ccc(N(C)C)cc1,-1.07% [at 35.3 µM] (inactive),
CCN(CC)c1ccc2c(C)cc(=O)oc2c1,,inactive
CCCNC(C)C(=O)Nc1ccccc1C (configuration not stated),0.0517% [at 35.3 µM] (inactive),
CCOC(=O)C(C)C(C)=O (configuration not stated),14.2% (inactive),

# Reference: PubChem BioAssay (Tox21)
